Compound activity as filed in PubChem BioAssay.
This is one part of a sample in which hits are shown more often than they occur.
IDE exosite FP = exo-site inhibitors of human IDE, primary screen, biochemical, fluorescence anisotropy, probe displacement. Insulin-degrading enzyme (Homo sapiens), P14735. z-score at 20 µM. 17,000 tested, 6.3% active. purified IDE, FL-6b probe fluorescence polarization; stronger effect = lower value;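 active = z-score of -3 or lower, meaning strong loss of probe binding signal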;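 also: His-tagged human IDE residues 42-1019 made in E. coli with 30 nM FL-6b probe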
The depositor's hits bear a star; ! = not confirmed by another sample.

SMILES | IDE exosite FP
CCC(=O)Nc1ccc2c(c1)C(=O)N(C)C[C@@H](OC)[C@H](C)CN(C(=O)Cc1cccnc1)[C@H](C)CO2 | 1.23
Cc1ccccc1S(=O)(=O)N1CC(=O)N2[C@@H](CO)[C@H](c3ccc(C#Cc4ccccc4)cc3)[C@@H]2C1 | 1.87
O=C(NC[C@H]1N[C@H](CO)[C@H]1c1ccc(-c2ccccc2F)cc1)c1ccccn1 | -4.68*
C/C=C/c1ccc([C@@H]2[C@@H](CO)N(C(=O)C3CCC3)[C@H]2CN(CC)C(=O)CC)cc1 | 0.677
CO[C@H]1CN(C)C(=O)c2cc(NC(=O)Nc3cccc(Cl)c3)ccc2OC[C@H](C)N(C(=O)Nc2c(C)noc2C)C[C@H]1C | 1.16
N#C[C@@H]1[C@H](c2ccc(C3=CCCCC3)cc2)[C@@H](CO)N1C(=O)c1ccccn1 | -0.668
CN(C)C(=O)C[C@@H]1C=C[C@H](NC(=O)c2ccc(F)cc2)[C@@H](CO)O1 | -0.323
CC(=O)N1CC(=O)N2[C@H](CO)[C@H](c3ccc(-c4ccncc4)cc3)[C@@H]2C1 | -0.02
COc1ccccc1-c1ccc([C@@H]2[C@@H](C#N)N(C(=O)c3cccc(F)c3)[C@@H]2CO)cc1 | -13.3*
O=C(c1ccncc1)N1CC(=O)N2[C@H](CO)[C@@H](c3ccc(/C=C/c4ccccc4)cc3)[C@@H]2C1 | -1.02
O=C(c1ccccc1)N1CC(=O)N2[C@H](C1)[C@@H](c1ccc(C3=CCCC3)cc1)[C@@H]2CO | 2.33
O=S(=O)(c1ccccc1)N1CCCCN2[C@H](CO)[C@@H](c3ccc(C#CC4CCCC4)cc3)[C@H]2C1 | 0.274
Cn1cnc(S(=O)(=O)N2CCCCN3[C@H](CO)[C@H](c4ccc(-c5ccccc5F)cc4)[C@@H]3C2)c1 | -1.2
CC(=O)N1CCCCN2[C@H](CO)[C@@H](c3ccc(C#Cc4ccccc4F)cc3)[C@H]2C1 | -5.25*
O=C(c1ccccc1F)N1CC(=O)N2[C@H](CO)[C@H](c3ccc(C#Cc4ccccc4)cc3)[C@H]2C1 | -2.37
CCCC(=O)Nc1ccc2c(c1)OC[C@H](C)N(CC1CCOCC1)C[C@H](C)[C@H](OC)CN(C)C2=O | 0.428
CC(C)CC#Cc1ccc([C@H]2[C@@H](CO)N3C(=O)CN(C(=O)NC4CCCCC4)C[C@@H]23)cc1 | -0.596
CC(C)C#Cc1ccc([C@H]2[C@@H](CO)N3C(=O)CN(C(=O)c4ccc5c(c4)OCO5)C[C@H]23)cc1 | -1.49
CCCNC(=O)NC[C@H]1[C@@H](c2ccc(C3=CCCCC3)cc2)[C@H](CO)N1C(C)=O | -0.564
O=C(C1CCOCC1)N1CC2(C1)[C@H](c1ccccc1)[C@H](CO)N2C(=O)CC1CC1 | 1.73
CCC(=O)N1CC(=O)N2[C@H](CO)[C@@H](c3ccc(C#CCc4ccccc4)cc3)[C@H]2C1 | 0.71
CO[C@@H]1CN(C)C(=O)c2ccc(NS(=O)(=O)CC(F)(F)F)cc2OC[C@H](C)N(Cc2nccs2)C[C@H]1C | 1.66
N#Cc1cccc(-c2ccc(C3[C@@H]4CN(C(=O)Nc5ccc(C(F)(F)F)cc5)C[C@H]3N4)cc2)c1 (some centres not stated) | -0.287
COc1ccc(C#Cc2ccc([C@@H]3[C@H]4CN(C(=O)Nc5ccccc5F)CC(=O)N4[C@H]3CO)cc2)cc1 | 2.03
CN1CCN(C(=O)C[C@@H]2CC[C@H]3[C@@H](COC[C@H](O)CN3C(=O)Nc3ccc4c(c3)OCO4)O2)CC1 | -0.546
SMILES | IDE exosite FP
COc1ccc(S(=O)(=O)N2[C@@H]3CNC[C@H]2C3c2ccc(-c3ccccc3OC)cc2)cc1 (some centres not stated) | -3.63*!
CN1CCCCN2[C@H](CO)[C@@H](c3ccc(/C=C/c4ccccc4)cc3)[C@H]2C1 | -5.4*
Cn1cnc(S(=O)(=O)N2CCCCN3[C@H](CO)[C@@H](c4ccc(-c5ccccc5)cc4)[C@@H]3C2)c1 | -9.37*
COc1cccc(-c2ccc([C@H]3[C@@H](C#N)N(C(=O)c4ccccn4)[C@H]3CO)cc2)c1 | -3.77*
COc1cccc(S(=O)(=O)N2CC[C@H]3[C@H](CO)Nc4ccc(C#Cc5cccnc5)cc4[C@H]32)c1 | -1.78
Cn1cnc(S(=O)(=O)N2CCCCN3[C@H](C2)[C@@H](c2ccc(-c4ccccc4F)cc2)[C@@H]3CO)c1 | -0.202
C/C=C/c1ccc([C@H]2[C@H]3CN(C(=O)c4ccncc4)CC(=O)N3[C@H]2CO)cc1 | 0.604
CCC(=O)N1CC(=O)N2[C@H](CO)[C@@H](c3ccc(C#Cc4cccc(OC)c4)cc3)[C@H]2C1 | -4.25*
COc1cccc(CN2[C@@H]3CNC[C@H]2C3c2ccc(/C=C/c3ccccc3)cc2)c1 (some centres not stated) | -0.842
Cc1ccccc1S(=O)(=O)N1CCCCN2[C@H](CO)[C@H](c3ccc(-c4cncnc4)cc3)[C@H]2C1 | 5.42
O=C(Cc1ccccc1)N1CC[C@H]2[C@H](CO)Nc3ccc(C4=CCCCC4)cc3[C@H]21 | 2.77
COc1cccc(NC(=O)N2[C@@H]3CNC[C@H]2C3c2ccc(-c3cccnc3)cc2)c1 (some centres not stated) | -0.474
